Test systems include SR leukemia; OVCAR-8 ovarian; OVCAR-5 ovarian; OVCAR-4 ovarian; SK-OV-3 ovarian; IGROV1 ovarian; OVCAR-3 ovarian; HS 578T breast; NCI/ADR-RES ovarian; T-47D breast; MDA-MB-435 melanoma; SW-620 colon; MCF7 breast; HCT-116 colon; HCC-2998 colon; KM12 colon; RPMI-8226 leukemia; BT-549 breast.
Experiment in all cases: NCI-60 one-dose screen, 48 h (100 = growth as untreated, 0 = no growth, -100 = all killed)
What all share (conditions): 10 µM unless noted

Several values for one entry are separate records, joined by “and”; a condition that tells them apart may be missing. Identical values can stand only once. About 83,000 compounds went through this panel and 20% of them were active in at least one assay; those are over-represented in the sample as a whole.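 Growth was measured after 48 h exposure to one concentration of compound in 96-well plates. Values under 10 count as active.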 A number with no mark means an inactive call. Activity calls are given as the source filed them.

With `Cc1c2ccncc2c(C)c2c1[nH]c1ccccc12`, the growth in the assay with SR leukemia is -12.8% (active); in the assay on OVCAR-8 ovarian it was -14.2% (active); with OVCAR-5 ovarian it was -90.8% (active); with OVCAR-4 ovarian, -29.7% (active); in the assay on SK-OV-3 ovarian, -4.52% (active); in the assay with IGROV1 ovarian, -66.2% (active). In addition, the growth with OVCAR-3 ovarian was -86% (active); in the assay with HS 578T breast it was -47.3% (active); in the assay on NCI/ADR-RES ovarian, -46.9% (active); with T-47D breast, -56.1% (active); in the assay with MDA-MB-435 melanoma it was -89.6% (active); in the assay on SW-620 colon, -64.1% (active). The growth in the assay on MCF7 breast is -15.9% (active); with HCT-116 colon, -57% (active); in the assay on HCC-2998 colon, -96.8% (active); in the assay on KM12 colon, -69.3% (active).

For the compound `CCCC[C@@H]1CCN2C[C@@H](O)[C@@H](O)[C@@H]2[C@H]1O`, in the assay with MCF7 breast, the growth was 111% [100 µM] and 89.6% [100 µM].

With `CCOC(=O)c1c(SC)nc(-c2ccc(Cl)cc2)sc1=N`, the growth in the assay with MCF7 breast was -8.27% [100 µM] (active) and 5.36% [100 µM] (active).

As to `OCCNC1CCCCC1`, the growth in the assay on SR leukemia was 94.2%; in the assay with RPMI-8226 leukemia, 108%; in the assay with OVCAR-8 ovarian it was 112%; in the assay on OVCAR-5 ovarian, 98%; in the assay on OVCAR-4 ovarian it was 111%; in the assay with SK-OV-3 ovarian it was 105%. The growth with IGROV1 ovarian was 111%; with OVCAR-3 ovarian it was 112%; with HS 578T breast, 108%; with NCI/ADR-RES ovarian, 115%; with T-47D breast, 98.4%; in the assay with BT-549 breast, 113%. The growth in the assay with MDA-MB-435 melanoma is 106%; in the assay on SW-620 colon it was 108%; with MCF7 breast, 101%; in the assay with HCT-116 colon, 94.3%; with KM12 colon it was 107%.

For `C[C@]12CC[C@H](O)C[C@@H]1CC[C@@H]1[C@@H]2CC[C@]2(C)OC(=O)CC[C@@H]12`, the growth was 125% in the assay on SR leukemia; 85.6% in the assay with OVCAR-8 ovarian; 93.7% with OVCAR-5 ovarian; 104% in the assay with OVCAR-4 ovarian; 85% in the assay on SK-OV-3 ovarian; 93.1% with IGROV1 ovarian. For the same compound, the growth in the assay with OVCAR-3 ovarian was 99%; with HS 578T breast it was 111%; in the assay on NCI/ADR-RES ovarian, 101%; in the assay on T-47D breast, 63.6%; with BT-549 breast, 88.2%; in the assay on MDA-MB-435 melanoma, 102%. Further, the growth was 115% with SW-620 colon; 96.8% with MCF7 breast; 88.6% with HCT-116 colon; 102% with HCC-2998 colon; 92.5% in the assay with KM12 colon.

In the case of `O=C1CN2CCC1CC2`, the growth in the assay with SR leukemia was 100%; with OVCAR-8 ovarian it was 106%; in the assay with OVCAR-5 ovarian, 101%; in the assay on OVCAR-4 ovarian, 109%; with SK-OV-3 ovarian, 105%; with IGROV1 ovarian, 108%. Besides, the growth with OVCAR-3 ovarian is 107%; with HS 578T breast, 101%; in the assay on NCI/ADR-RES ovarian, 113%; in the assay on T-47D breast it was 91.1%; in the assay with BT-549 breast it was 94.5%; with MDA-MB-435 melanoma, 102%. The growth in the assay on SW-620 colon was 106%; in the assay on MCF7 breast it was 103%; with HCT-116 colon it was 100%; in the assay with HCC-2998 colon, 124%; with KM12 colon, 102%.

Regarding `C=C1C(=O)OC2/C=C(\C)CC/C=C(/C)CC(OC(=O)/C(=C/CO)CO)C12` (stereo not given), the growth in the assay with MCF7 breast is -85% [100 µM] (active) and -68.3% [100 µM] (active).

Turning to `O=C(O)C(O)c1ccc(Cl)cc1` (stereo not given), the growth in the assay with SR leukemia is 102%; in the assay on RPMI-8226 leukemia it was 111% and 92.1%; in the assay on OVCAR-8 ovarian it was 109% and 103%; in the assay with OVCAR-4 ovarian, 102% and 109%; with SK-OV-3 ovarian it was 101% and 108%; with IGROV1 ovarian, 110% and 111%. Moreover, the growth with OVCAR-3 ovarian was 116% and 104%; with HS 578T breast, 102% and 99.7%; in the assay on NCI/ADR-RES ovarian it was 106% and 107%; with T-47D breast it was 93.1% and 138%; in the assay on BT-549 breast, 101% and 103%; in the assay on MDA-MB-435 melanoma, 105% and 115%. Also, the growth in the assay on SW-620 colon was 107% and 103%; in the assay on HCT-116 colon, 93.7% and 95.1%; with HCC-2998 colon it was 98.3% and 108%; in the assay with KM12 colon, 108% and 100%.

In the case of `Cc1cc[c-]cc1.Fc1c[c-]c(-c2ccccn2)c(F)c1.N#CCC[PH+](CCC#N)c1ccccc1.[Pt+2]`, the growth in the assay with SR leukemia is 7.03% (active); with OVCAR-8 ovarian, 40.7%; in the assay on OVCAR-5 ovarian, 64.9%; in the assay on OVCAR-4 ovarian it was 42.1%; with SK-OV-3 ovarian, 108%; with IGROV1 ovarian it was 30.2%. Further, the growth was 28.5% with OVCAR-3 ovarian; 40.6% with HS 578T breast; 55.3% in the assay with NCI/ADR-RES ovarian; 29.1% with T-47D breast; 55.7% with BT-549 breast; 30.9% in the assay with MDA-MB-435 melanoma. For the same compound, the growth in the assay with SW-620 colon is 6.78% (active); in the assay on MCF7 breast, 20.8%; in the assay with HCT-116 colon it was 19.1%; with HCC-2998 colon it was 82.4%; in the assay with KM12 colon, 74.1%.

On to `C[C@]12CCC(=O)C[C@@H]1CC[C@@H]1[C@@H]2CC[C@]2(C)[C@@H](OC(=O)N(CCCl)N=O)CC[C@@H]12`, for which the growth was 17.4% in the assay on RPMI-8226 leukemia; 27.8% in the assay with OVCAR-8 ovarian; 42.6% in the assay on OVCAR-5 ovarian; 72.6% in the assay with OVCAR-4 ovarian; 16.1% in the assay with SK-OV-3 ovarian; -29.7% (active) with IGROV1 ovarian. The growth with OVCAR-3 ovarian was 49.5%; in the assay on HS 578T breast, 35.7%; with NCI/ADR-RES ovarian, 25%; in the assay with T-47D breast, 34%; with BT-549 breast, 32.9%; in the assay on MDA-MB-435 melanoma, 25.9%. The growth is 31.7% in the assay with SW-620 colon; 47.7% with MCF7 breast; 25.9% in the assay on HCT-116 colon; 44.6% in the assay with HCC-2998 colon; 3.72% (active) with KM12 colon.

The values above are taken from PubChem BioAssay (NCI).
